What was measured:
Settings in all cases: Compound Concentration (nM):1000
BIKE = tested on: T1, BIKE
T1 construct: gene BMP2K

BLK = tested on: BLK
BMPR1A = tested on: BMPR1A
BMPR1B = tested on: BMPR1B
BMPR2 = tested on: BMPR2
BMX = tested on: BMX
BRAF(V600E) = tested on: BRAF(V600E)
BRAF = tested on: BRAF
BRK = tested on: T2, BRK
T2 construct: gene PTK6

BRSK1 = tested on: BRSK1
BRSK2 = tested on: BRSK2
BTK = tested on: BTK
BUB1 = tested on: BUB1
CAMK1B = tested on: T3, CAMK1B
T3 construct: gene PNCK

CAMK1D = tested on: CAMK1D
CAMK1G = tested on: CAMK1G
CAMK1 = tested on: CAMK1
CAMK2A = tested on: CAMK2A
CAMK2B = tested on: CAMK2B
CAMK2D = tested on: CAMK2D
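Note: KINOMEscan scanMAX binding as percent activity remaining versus control; lower means stronger binding.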

| Compound | Percent Control (BIKE) [%] | Percent Control (BLK) [%] | Percent Control (BMPR1A) [%] | Percent Control (BMPR1B) [%] | Percent Control (BMPR2) [%] | Percent Control (BMX) [%] | Percent Control (BRAF(V600E)) [%] | Percent Control (BRAF) [%] | Percent Control (BRK) [%] | Percent Control (BRSK1) [%] | Percent Control (BRSK2) [%] | Percent Control (BTK) [%] | Percent Control (BUB1) [%] | Percent Control (CAMK1B) [%] | Percent Control (CAMK1D) [%] | Percent Control (CAMK1G) [%] | Percent Control (CAMK1) [%] | Percent Control (CAMK2A) [%] | Percent Control (CAMK2B) [%] | Percent Control (CAMK2D) [%] |
| --- | --- | --- | --- | --- | --- | --- | --- | --- | --- | --- | --- | --- | --- | --- | --- | --- | --- | --- | --- | --- |
| NS(=O)(=O)c1ccc(N/N=C2\C(=O)Nc3ccc(Cl)cc32)cc1 [GW280670X] | 100 | 100 | 100 | 100 | 100 | 100 | 92 | 100 | 100 | 100 | 86 | 100 | 100 | 100 | 100 | 100 | 100 | 100 | 100 | 100 |
| C/C(Nc1ccc(S(N)(=O)=O)cc1)=C1/C(=O)Nc2ccccc21 [GW335962X] | 100 | 100 | 99 | 97 | 84 | 86 | 86 | 100 | 95 | 91 | 81 | 83 | 90 | 79 | 83 | 86 | 52 | 79 | 72 | 100 |
| COc1cc(/C=N/Nc2ncnc3[nH]ncc23)ccc1O [GW578748X] | 53 | 32 | 100 | 22 | 9.6 | 89 | 26 | 35 | 80 | 100 | 61 | 44 | 23 | 83 | 85 | 100 | 100 | 80 | 100 | 96 |
| NS(=O)(=O)c1ccc(N/N=C2\C(=O)Nc3ccc(-c4cnco4)cc32)cc1 [GW276655] | 20 | 63 | 100 | 94 | 62 | 100 | 100 | 86 | 82 | 100 | 66 | 50 | 74 | 76 | 71 | 85 | 74 | 56 | 78 | 72 |
| Cl.O=S1CCN(Cc2ccc(-c3ccc4ncnc(Nc5ccc(OCc6ccccc6)c(F)c5)c4c3)o2)CC1 [GW576924A] | 100 | 100 | 100 | 100 | 100 | 100 | 65 | 79 | 100 | 100 | 85 | 100 | 100 | 100 | 100 | 100 | 100 | 100 | 100 | 100 |
| COC(=O)Nc1nc2ccc(Oc3ccc(NC(=O)Nc4cc(C(F)(F)F)ccc4F)cc3)cc2s1.Cl [GW693917A] | 75 | 61 | 89 | 80 | 99 | 100 | 17 | 30 | 96 | 100 | 93 | 72 | 65 | 75 | 90 | 100 | 88 | 93 | 88 | 98 |
| CCS(=O)(=O)c1ccc(OC)c(Nc2ncc(-c3cccc(F)c3)o2)c1 [GW621970X] | 100 | 16 | 95 | 64 | 100 | 100 | 73 | 91 | 100 | 100 | 89 | 71 | 100 | 100 | 100 | 100 | 100 | 85 | 100 | 100 |
| COc1cc(C=NNc2ncnc3c2cnn3-c2ccccc2)ccc1O [GW513184X] | 25 | 16 | 40 | 20 | 100 | 100 | 65 | 77 | 100 | 54 | 73 | 100 | 81 | 100 | 100 | 100 | 100 | 97 | 100 | 100 |
| CN(C)CCNC(=O)Nc1ccc(N(C)c2ccnc(Nc3ccc(CS(C)(=O)=O)cc3)n2)cc1.Cl [GW830900A] | 5.1 | 93 | 100 | 52 | 100 | 98 | 100 | 100 | 96 | 90 | 96 | 74 | 55 | 93 | 91 | 100 | 100 | 92 | 84 | 93 |
| COc1ccc2cc(-c3c(-c4ccncc4)nc(-c4ccc(S(C)(=O)=O)cc4C)n3C)ccc2c1 [SB-633825] | 100 | 52 | 79 | 63 | 91 | 54 | 86 | 97 | 44 | 100 | 73 | 45 | 33 | 53 | 96 | 83 | 93 | 87 | 97 | 77 |
| CC(C)COC(=O)c1ccc2c(c1)/C(=C/Nc1ccc(S(N)(=O)=O)cc1)C(=O)N2 [GW416981X] | 27 | 100 | 100 | 96 | 30 | 100 | 97 | 100 | 100 | 100 | 88 | 100 | 9.8 | 92 | 100 | 100 | 100 | 29 | 71 | 72 |
| Cc1cc(O)cc(C)c1/C=C/c1cncc(C(N)=O)c1 [GW435821X] | 100 | 59 | 64 | 4.4 | 100 | 100 | 12 | 23 | 58 | 94 | 50 | 100 | 100 | 100 | 100 | 100 | 91 | 100 | 100 | 100 |
| Cl.O=C(Nc1ccc(Oc2ccc3[nH]c(NC(=O)c4ccccc4)nc3c2)cc1)Nc1cc(C(F)(F)F)ccc1F [GW709042A] | 100 | 98 | 98 | 94 | 100 | 94 | 34 | 58 | 100 | 100 | 73 | 93 | 92 | 100 | 97 | 100 | 95 | 100 | 95 | 100 |
| COc1cc2ncn(-c3cc(O[C@H](C)c4ccccc4Cl)c(C(N)=O)s3)c2cc1OC [GSK237701A] | 1.4 | 68 | 100 | 88 | 72 | 75 | 75 | 100 | 100 | 76 | 47 | 53 | 56 | 87 | 91 | 93 | 86 | 89 | 100 | 82 |
| Cl.c1ccc(Cc2nc3ccc(Nc4ncnc5ccccc45)cc3[nH]2)cc1 [GR269666A] | 100 | 100 | 100 | 100 | 100 | 100 | 88 | 100 | 100 | 100 | 91 | 100 | 100 | 89 | 100 | 100 | 90 | 93 | 99 | 100 |
| COc1ccc(COc2ccc(Cc3cnc(N)nc3N)cc2OC)cc1 [GW632580X] | 94 | 78 | 100 | 92 | 94 | 100 | 91 | 100 | 100 | 100 | 55 | 96 | 100 | 100 | 95 | 96 | 100 | 90 | 96 | 89 |
| COc1ccccc1-c1cc(/C=C2\C(=O)Nc3ncc(Br)cc32)cc(Br)c1O [GW442130X] | 100 | 63 | 86 | 85 | 97 | 100 | 68 | 78 | 100 | 98 | 100 | 99 | 73 | 78 | 100 | 100 | 100 | 85 | 88 | 100 |
| O=C1Nc2ccc(C(=O)c3ccco3)cc2C1=Cc1cc(Cl)c(O)c(Cl)c1 [GW406108X] | 59 | 100 | 100 | 35 | 0 | 81 | 1.2 | 4.4 | 100 | 100 | 100 | 87 | 50 | 100 | 81 | 77 | 63 | 25 | 44 | 55 |
| CCS(=O)(=O)c1ccc(OC)c(Nc2ncc(-c3cccc(OC)c3)o2)c1 [GW580509X] | 100 | 21 | 100 | 45 | 100 | 100 | 78 | 86 | 100 | 100 | 96 | 99 | 95 | 100 | 99 | 100 | 87 | 71 | 80 | 97 |
| CCc1ccc(Oc2nccc(-c3c(-c4ccc(F)cc4)ncn3C3CCNCC3)n2)cc1 [SB-242719] | 100 | 82 | 87 | 88 | 82 | 100 | 100 | 100 | 94 | 94 | 100 | 100 | 73 | 100 | 86 | 100 | 90 | 67 | 63 | 100 |
| Cl.O=C(O[C@H]1CN[C@H](C#Cc2cc3ncnc(Nc4ccc5c(cnn5Cc5ccccc5)c4)c3s2)C1)N1CCOCC1 [GSK200398A] | 100 | 100 | 96 | 90 | 99 | 98 | 99 | 91 | 78 | 100 | 100 | 77 | 45 | 69 | 100 | 100 | 100 | 94 | 84 | 95 |
